The supplement of paper PMC7724964

Molecular target: T1, ARFGEF2 639-829 Sec7 (domain begin residue: 639, domain end residue: 829), Q9Y6D5
T1 chain: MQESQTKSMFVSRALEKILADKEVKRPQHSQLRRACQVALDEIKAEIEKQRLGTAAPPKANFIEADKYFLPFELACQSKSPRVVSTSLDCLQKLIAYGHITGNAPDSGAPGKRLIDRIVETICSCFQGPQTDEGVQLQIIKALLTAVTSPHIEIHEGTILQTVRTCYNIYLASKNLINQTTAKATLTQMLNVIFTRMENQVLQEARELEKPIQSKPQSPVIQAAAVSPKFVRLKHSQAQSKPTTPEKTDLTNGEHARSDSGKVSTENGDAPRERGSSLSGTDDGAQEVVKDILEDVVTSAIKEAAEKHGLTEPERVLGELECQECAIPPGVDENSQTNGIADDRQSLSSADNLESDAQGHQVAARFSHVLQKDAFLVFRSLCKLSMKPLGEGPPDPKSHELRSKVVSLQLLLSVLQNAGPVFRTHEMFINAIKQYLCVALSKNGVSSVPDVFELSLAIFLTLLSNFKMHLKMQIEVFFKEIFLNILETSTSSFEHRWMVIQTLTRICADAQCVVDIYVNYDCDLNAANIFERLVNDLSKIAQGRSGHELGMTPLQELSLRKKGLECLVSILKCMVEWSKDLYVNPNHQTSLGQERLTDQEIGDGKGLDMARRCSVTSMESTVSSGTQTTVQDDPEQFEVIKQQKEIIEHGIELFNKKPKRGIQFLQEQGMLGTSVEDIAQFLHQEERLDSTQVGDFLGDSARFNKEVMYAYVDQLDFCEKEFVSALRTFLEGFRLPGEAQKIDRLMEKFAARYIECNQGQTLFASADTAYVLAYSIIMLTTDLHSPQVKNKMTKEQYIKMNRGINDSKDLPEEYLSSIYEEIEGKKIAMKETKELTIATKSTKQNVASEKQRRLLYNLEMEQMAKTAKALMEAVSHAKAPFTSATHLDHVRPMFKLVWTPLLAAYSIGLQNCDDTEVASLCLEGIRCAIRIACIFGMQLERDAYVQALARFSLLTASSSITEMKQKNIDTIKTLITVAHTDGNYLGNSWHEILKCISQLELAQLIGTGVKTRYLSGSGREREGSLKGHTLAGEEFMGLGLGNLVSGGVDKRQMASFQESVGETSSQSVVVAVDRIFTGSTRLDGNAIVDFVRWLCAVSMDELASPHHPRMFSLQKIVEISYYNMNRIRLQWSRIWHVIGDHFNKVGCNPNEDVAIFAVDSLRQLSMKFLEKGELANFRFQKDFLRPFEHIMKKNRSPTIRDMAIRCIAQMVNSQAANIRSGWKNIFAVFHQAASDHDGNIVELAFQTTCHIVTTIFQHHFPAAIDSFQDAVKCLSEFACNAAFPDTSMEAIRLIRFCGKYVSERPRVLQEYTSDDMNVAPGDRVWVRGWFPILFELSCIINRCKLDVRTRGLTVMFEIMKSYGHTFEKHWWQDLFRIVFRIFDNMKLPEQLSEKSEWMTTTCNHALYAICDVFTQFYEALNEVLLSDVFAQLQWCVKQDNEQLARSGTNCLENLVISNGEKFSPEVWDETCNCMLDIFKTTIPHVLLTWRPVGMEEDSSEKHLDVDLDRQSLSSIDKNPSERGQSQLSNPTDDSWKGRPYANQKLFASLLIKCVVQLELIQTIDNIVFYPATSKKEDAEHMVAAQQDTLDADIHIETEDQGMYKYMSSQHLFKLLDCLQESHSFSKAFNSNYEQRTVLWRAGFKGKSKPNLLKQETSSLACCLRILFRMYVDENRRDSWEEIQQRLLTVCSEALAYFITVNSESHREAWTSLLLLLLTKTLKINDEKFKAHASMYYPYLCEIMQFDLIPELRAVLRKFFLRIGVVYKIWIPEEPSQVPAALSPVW
Assay: phage ELISA signal ratio (GST-PRM binding over GST background); higher = stronger binding of peptide-phage to the PRM
Experimental: (§1)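 Phage-displayed random hexadecapeptides (Cys-free, flanked by invariant Gly linkers, fused to the M13 P8 major coat protein) were selected over 5 rounds against GST-fused human PRM domains. Individual clones from rounds 4-5 were tested by phage ELISA, and positive clones binding the target but not GST were sequenced. Values are the ELISA signal ratio of target over background (GST); the background signal is given separately.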

| Binder | phage ELISA signal ratio |
| --- | --- |
| MPDGLPEWWQGRHDWW | 18.2 |

Molecular target: T2, BTN1A1 285-479 SPRY (domain begin residue: 285, domain end residue: 479), Q13410
T2 chain: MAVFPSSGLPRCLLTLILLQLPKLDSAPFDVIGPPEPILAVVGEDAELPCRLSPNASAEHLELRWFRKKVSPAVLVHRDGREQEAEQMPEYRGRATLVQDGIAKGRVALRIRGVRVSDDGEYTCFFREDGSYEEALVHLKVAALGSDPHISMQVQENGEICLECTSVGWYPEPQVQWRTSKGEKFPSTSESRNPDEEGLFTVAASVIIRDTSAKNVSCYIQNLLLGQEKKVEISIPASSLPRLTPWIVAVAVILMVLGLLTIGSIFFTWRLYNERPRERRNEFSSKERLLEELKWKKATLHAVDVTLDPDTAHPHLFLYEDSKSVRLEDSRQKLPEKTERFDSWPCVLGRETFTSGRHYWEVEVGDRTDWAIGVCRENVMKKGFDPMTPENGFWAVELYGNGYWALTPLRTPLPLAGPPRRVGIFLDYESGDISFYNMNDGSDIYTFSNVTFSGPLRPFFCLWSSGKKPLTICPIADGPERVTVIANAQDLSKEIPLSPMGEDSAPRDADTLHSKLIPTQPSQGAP
Assay: as above
Experimental: as §1

| Binder | phage ELISA signal ratio |
| --- | --- |
| VDGWWIARSEHLMQMA | 11.9 |
| GWWQSREYYMQDLMAS | 5.49 |
| QTWQERQAMMMHMMQW | 15.7 |
| DVTWWSERAQATLVMM | 12.4 |
| DWQYTYMPDMIPDWVM | 20.7 |

Molecular target: T3, ALDOA 1-364 Glycolytic (domain begin residue: 1, domain end residue: 364), P04075
T3 chain: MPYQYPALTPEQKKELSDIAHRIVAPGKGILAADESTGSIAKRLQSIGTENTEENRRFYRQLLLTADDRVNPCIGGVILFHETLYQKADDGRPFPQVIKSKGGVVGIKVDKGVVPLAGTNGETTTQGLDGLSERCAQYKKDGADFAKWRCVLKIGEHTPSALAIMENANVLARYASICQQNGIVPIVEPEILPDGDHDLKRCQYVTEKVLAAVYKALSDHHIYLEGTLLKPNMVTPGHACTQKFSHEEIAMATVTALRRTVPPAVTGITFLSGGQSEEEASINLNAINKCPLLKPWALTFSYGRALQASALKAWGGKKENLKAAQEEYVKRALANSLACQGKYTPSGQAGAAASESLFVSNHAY
Assay: as above
Experimental: as §1

| Binder | phage ELISA signal ratio |
| --- | --- |
| VQWQERYTDYTFENVT | 24.7 |
| MYDEWHMPDSYEVVVQ | 19.3 |
| WTYESGEWNWYTEEKT | 23.9 |
| WVYENGEWEWTFPPSA | 17.8 |

molecular target: CBX3 109-173 Chromo_shadow (domain begin residue: 109, domain end residue: 173), Q13185; assay: as above
Sequence (Q13185 whole entry): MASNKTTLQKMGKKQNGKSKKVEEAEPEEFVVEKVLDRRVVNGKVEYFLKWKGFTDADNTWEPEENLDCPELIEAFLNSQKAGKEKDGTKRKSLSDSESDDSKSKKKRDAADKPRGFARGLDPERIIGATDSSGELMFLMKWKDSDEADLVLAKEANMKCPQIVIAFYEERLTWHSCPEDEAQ
Experimental: as §1

| Binder | phage ELISA signal ratio |
| --- | --- |
| YQMQQWQFSPEIWLNM | 7.79 |

Molecular target: T4, ARID4A 568-634 Tudor-knot (domain begin residue: 568, domain end residue: 634), P29374
T4 chain: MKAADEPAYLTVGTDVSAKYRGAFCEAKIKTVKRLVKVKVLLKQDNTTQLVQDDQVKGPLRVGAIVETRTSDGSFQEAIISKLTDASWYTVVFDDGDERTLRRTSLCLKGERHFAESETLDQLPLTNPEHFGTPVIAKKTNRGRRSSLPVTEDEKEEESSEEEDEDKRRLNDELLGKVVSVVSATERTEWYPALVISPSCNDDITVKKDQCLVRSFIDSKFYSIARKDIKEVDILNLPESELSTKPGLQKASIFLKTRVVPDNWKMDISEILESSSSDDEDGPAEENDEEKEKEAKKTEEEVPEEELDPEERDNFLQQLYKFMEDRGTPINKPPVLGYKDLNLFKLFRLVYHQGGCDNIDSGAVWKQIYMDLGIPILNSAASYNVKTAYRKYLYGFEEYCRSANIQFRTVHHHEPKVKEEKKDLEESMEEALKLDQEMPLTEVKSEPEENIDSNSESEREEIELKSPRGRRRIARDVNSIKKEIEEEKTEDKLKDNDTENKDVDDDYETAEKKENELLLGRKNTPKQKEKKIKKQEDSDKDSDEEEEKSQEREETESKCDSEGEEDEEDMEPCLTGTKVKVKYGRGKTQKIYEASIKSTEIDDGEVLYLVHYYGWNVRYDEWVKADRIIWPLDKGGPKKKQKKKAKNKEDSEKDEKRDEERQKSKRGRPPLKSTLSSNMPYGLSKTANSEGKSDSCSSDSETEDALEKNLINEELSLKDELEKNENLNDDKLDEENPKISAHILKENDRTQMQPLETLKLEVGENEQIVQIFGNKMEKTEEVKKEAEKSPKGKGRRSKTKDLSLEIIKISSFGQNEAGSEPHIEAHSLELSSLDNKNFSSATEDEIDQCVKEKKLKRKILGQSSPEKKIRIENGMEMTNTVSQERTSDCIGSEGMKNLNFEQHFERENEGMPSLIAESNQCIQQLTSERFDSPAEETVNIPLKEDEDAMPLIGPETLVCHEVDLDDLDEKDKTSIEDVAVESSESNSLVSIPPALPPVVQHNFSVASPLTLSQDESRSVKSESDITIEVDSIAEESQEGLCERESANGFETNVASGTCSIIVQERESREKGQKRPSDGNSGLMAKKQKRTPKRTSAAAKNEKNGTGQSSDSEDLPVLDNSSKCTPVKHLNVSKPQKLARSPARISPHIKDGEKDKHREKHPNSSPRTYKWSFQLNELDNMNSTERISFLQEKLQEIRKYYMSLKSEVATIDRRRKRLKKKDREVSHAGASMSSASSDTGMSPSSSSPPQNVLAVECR
Assay: as above
Experimental: as §1

| Binder | phage ELISA signal ratio |
| --- | --- |
| YYWDTILVDNPEWHQL | 4.22 |
| NWDMWMEEQYDPSVML | 9.12 |
| QQVVDMQQMWQQWIEI | 4.93 |
| DYMSHLFDTMSGVQFQ | 6.29 |

Molecular target: T5, CAPN2 513-700 EF-hand_8 (domain begin residue: 513, domain end residue: 700), P17655
T5 chain: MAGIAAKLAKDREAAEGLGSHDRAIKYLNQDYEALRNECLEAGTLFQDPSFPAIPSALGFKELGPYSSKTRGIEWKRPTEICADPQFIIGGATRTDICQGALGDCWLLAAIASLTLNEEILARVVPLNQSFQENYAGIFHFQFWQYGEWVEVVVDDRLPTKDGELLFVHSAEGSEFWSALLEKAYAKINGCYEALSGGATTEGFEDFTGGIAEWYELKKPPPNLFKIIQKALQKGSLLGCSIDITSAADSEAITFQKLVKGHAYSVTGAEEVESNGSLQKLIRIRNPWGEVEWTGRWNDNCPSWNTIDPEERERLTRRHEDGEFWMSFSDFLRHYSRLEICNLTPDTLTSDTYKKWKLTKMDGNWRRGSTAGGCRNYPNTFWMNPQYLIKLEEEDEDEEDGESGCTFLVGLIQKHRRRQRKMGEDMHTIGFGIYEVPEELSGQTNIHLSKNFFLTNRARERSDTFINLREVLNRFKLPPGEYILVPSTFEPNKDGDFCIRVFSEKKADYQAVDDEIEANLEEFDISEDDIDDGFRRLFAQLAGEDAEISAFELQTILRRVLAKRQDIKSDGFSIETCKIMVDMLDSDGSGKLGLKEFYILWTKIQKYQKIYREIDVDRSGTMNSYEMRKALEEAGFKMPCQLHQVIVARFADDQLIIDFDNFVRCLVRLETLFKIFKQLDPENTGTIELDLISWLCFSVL
Assay: as above
Experimental: as §1

| Binder | phage ELISA signal ratio |
| --- | --- |
| ISESQIAQFVMAWMQQ | 22.5 |

Molecular target: T6, TDRD1 261-449 TUDOR (domain begin residue: 261, domain end residue: 449), Q9BXT4
T6 chain: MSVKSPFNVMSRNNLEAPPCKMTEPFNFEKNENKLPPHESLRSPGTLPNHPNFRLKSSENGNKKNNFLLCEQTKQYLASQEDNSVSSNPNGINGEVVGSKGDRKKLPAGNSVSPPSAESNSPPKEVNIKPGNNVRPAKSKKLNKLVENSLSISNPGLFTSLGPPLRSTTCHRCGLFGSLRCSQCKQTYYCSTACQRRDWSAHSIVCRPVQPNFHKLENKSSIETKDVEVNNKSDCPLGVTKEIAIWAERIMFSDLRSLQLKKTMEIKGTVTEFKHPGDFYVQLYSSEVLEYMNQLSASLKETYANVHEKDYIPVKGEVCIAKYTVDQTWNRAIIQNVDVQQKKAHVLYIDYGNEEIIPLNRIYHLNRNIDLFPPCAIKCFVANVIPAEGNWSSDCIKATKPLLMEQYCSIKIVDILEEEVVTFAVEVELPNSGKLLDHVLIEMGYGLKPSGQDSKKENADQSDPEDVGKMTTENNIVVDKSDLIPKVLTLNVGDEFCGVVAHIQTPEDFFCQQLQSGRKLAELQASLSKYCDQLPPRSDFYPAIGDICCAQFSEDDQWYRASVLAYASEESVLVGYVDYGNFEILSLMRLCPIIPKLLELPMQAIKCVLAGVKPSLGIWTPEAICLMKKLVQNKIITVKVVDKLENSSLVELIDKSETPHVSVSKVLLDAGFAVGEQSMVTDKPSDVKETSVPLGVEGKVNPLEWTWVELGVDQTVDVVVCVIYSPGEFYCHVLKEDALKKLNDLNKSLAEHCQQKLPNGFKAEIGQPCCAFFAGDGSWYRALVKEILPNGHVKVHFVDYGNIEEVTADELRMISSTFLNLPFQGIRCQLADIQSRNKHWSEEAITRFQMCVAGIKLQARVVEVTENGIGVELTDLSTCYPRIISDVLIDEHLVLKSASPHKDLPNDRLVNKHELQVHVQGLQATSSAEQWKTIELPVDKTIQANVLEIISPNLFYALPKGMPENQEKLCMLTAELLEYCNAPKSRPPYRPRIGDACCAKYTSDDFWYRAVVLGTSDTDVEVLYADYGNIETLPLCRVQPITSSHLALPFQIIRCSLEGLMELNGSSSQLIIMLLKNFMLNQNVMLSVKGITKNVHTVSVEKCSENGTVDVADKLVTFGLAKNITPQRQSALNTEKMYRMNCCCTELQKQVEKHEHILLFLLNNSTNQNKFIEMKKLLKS
Assay: as above
Experimental: as §1

| Binder | phage ELISA signal ratio |
| --- | --- |
| DYMSHLFDTMSGVQFQ | 8.02 |
